From PubChem BioAssay AID540333 (Southern Research Specialized Biocontainment Screening …, 2011)
The whole screen tested about 10,000 compounds, of which about 320 (3.2%) were called active. For the sample, actives were picked, then their nearest neighbours and some compounds at random. A number with no mark means an inactive call. No stated cut-off is given here; in the data, active means CPE inhibition mostly above about 9.1% (no sharp cut-off); inactive means mostly below about 7.2%.

Assay: Dengue virus cytopathic effect inhibitors, cell-based, CPE readout, HTS (AID 540333)
Details: Dengue virus CPE inhibition in host cells, at 20 µM; stronger effect = higher value

SMILES | CPE inhibition
CN(C(=O)CSc1nc(N)c2c3c(sc2n1)CSC(C)(C)C3)c1ccccc1 | 9.8%
CN1CCN(C(=O)c2cnn3c(C(F)(F)F)cc(-c4cccs4)nc23)CC1 | inactive
CC(=O)CSc1ccc(C(=O)O)cn1 | 0.685%
COC(=O)[C@@]1(Cc2ccc(F)cc2)[C@H]2c3cc(C(=O)N(C)C)n(CCc4ccc(OC)c(Br)c4)c3C[C@H]2CN1C(=O)c1ccccc1 | 21.7% (active)
C=CC[C@]12CCc3sccc3C1N(c1ccc(C(=O)OCC)cc1)C2=O (stereo not given in full) | 19.9% (active)
CCN(CC)c1ccc(C(=O)OCC(=O)Nc2sccc2C#N)cc1 | inactive
COc1ccc(-c2cn(-c3ccccc3)c3[n+]2CCS3)cc1 | 7.46%
O=C(Nc1cccc(Cl)c1)Nc1cc(S(=O)(=O)N2CCOCC2)ccc1N1CCCC1 | 8.49%
CCC(=O)NC(=S)Nc1ccc(NC(=O)COc2ccccc2)cc1 | inactive
COc1ccc(CN2C(=O)C(Cc3ccccc3)Nc3ncnc(N4CCCCC4)c32)cc1 (stereo not given) | 2.1%
Cc1ccc(S(=O)(=O)N2CCN(C(C(=O)Nc3ccc(F)cc3)c3ccccc3)CC2)cc1 (stereo not given) | 1.1%
CCc1ccc(OCC(=O)NC(NC(=S)Nc2ccccc2OC)C(Cl)(Cl)Cl)cc1 (stereo not given) | 12.2% (active)
CC(C)(C)N1C(=O)[C@H]2[C@@H](c3ccc(Br)cc3)N3C(=O)N(c4cccc(Cl)c4)C(=O)[C@@]3(Cc3ccccc3)[C@H]2C1=O | 31.9% (active)
O=[N+]([O-])c1ccc(N2CCOCC2)cc1SCc1ccco1 | 0.08%
Cc1ccc(NC(=O)COC(=O)C2(c3ccc(Cl)cc3)CCCC2)cc1 | 10.5% (active)
O=C(CNC(c1ccccc1)c1ccccc1)Nc1ccccc1-c1ccccc1 | 25.7% (active)
Cc1ccc(-n2nnnc2SC(C(=O)c2c[nH]c3ccccc23)c2ccccc2)cc1 (stereo not given) | inactive
Cc1ccccc1NC(=S)NCC(c1cccnc1)N1CCOCC1 (stereo not given) | inactive
CCOc1ccc(Br)cc1CSC(=N)N | 13.3% (active)
Cc1ccc(-c2csc(NC(=S)NC(=O)c3cc4ccccc4o3)n2)cc1 | 1.54%
O=C(COC(=O)CC(c1ccccc1)c1ccccc1)Nc1cccc(F)c1 | inactive
Cc1c(C)c2ccc(OS(C)(=O)=O)cc2oc1=O | 0.305%

SMILES | CPE inhibition
COC(=O)CNC(=O)C1Nc2ccc(OC(F)(F)F)cc2C2C=CCC12 (stereo not given) | 0.595%
O=C(c1cnn(C(=O)COc2ccc(Cl)cc2)c1)c1ccccc1O | inactive
COc1ccc2c(C)cc(Sc3nnnn3-c3ccccc3)nc2c1 | 3.01%
COc1cc(/C=C2\SC(N)=NC2=O)ccc1OCC(=O)Nc1ccc(C)cc1 | 1.51%
COc1ccc(CN2C[C@H](Cc3ccccc3)[C@@H](CC(=O)Nc3ccccc3)C2=O)cc1 | 13.5% (active)
COc1cccc(-c2c(-c3cc(OC)cc(OC)c3)n(C)c3ccc(-c4ccc5[nH]ccc5c4)cc23)c1 | 2.75%
COC(=O)[C@@]12CCCCN1[C@H](c1ccc(-c3ccccc3)cc1)[C@H]1C(=O)N(C)C(=O)[C@H]12 | 3.82%
c1ccc2sc(Nc3nc4cc5c(cc4s3)OCO5)nc2c1 | 0.275%
CCOc1cc(/C=C(\C#N)C(N)=O)ccc1OS(=O)(=O)c1ccccc1 | 0.64%
CCn1c(-c2c(Cl)c(C)nn2C)n[nH]c1=S | inactive
O=C(Nc1ccc(Cl)c(C(F)(F)F)c1)C(=O)N1CCCCC1 | 1.26%
O=C1[C@@H]2[C@@H]3C[C@@H]([C@H]4ON=C(c5ccc(Cl)cc5)[C@@H]34)[C@@H]2C(=O)N1C1CCCCC1 | 10.9%
O=C(CN1CCOCC1)NN=C1CCCCCCCCCCC1 | inactive
CC(=O)Nc1ccc(Sc2ncnc3scc(-c4ccccc4)c23)cc1 | 2.31%
CCOC(=O)[C@@H]1[C@H]2COc3ccccc3[C@H]2N2C(=O)N(c3cccc(Cl)c3)C(=O)[C@]12C | 0.045%
CCN(CC)S(=O)(=O)c1ccc(C)c(NC(=S)NNC(=O)C2CC2)c1 | 0.73%
Cc1cccc(-n2c(SCC(=O)Nc3ncc(Cl)cc3Cl)nc3ccccc32)c1 | 13.7% (active)
CCC(=O)NC(c1ccccc1Cl)c1c(O)ccc2ccccc12 (stereo not given) | 4.07%
Cc1ccccc1NC(=O)CSC1=NCCN1 | inactive
COc1cc(/C=C(\C#N)C(=O)NC2CCCCC2C)ccc1OS(=O)(=O)c1ccc(C)cc1 (stereo not given) | inactive
Cc1c(NC2=C(Cl)C(=O)N(c3ccccc3Cl)C2=O)c(=O)n(-c2ccccc2)n1C | inactive
O=C(COC(=O)/C=C/c1ccccc1Cl)NC(=O)Cc1ccccc1 | 0.12%

SMILES | CPE inhibition
O=C(NNc1ccccc1Cl)C(O)(c1cccc(C(F)(F)F)c1)c1cccc(C(F)(F)F)c1 | 20.4% (active)
O=C(Nc1cccc(-c2nc3ccccc3s2)c1)C1=COCCO1 | inactive
CC(Sc1nnc(NCc2ccccc2)s1)C(=O)Nc1ccc2c(c1)C(=O)c1ccccc1C2=O (stereo not given) | 4.04%
CN(C)S(=O)(=O)c1ccc(NCC2COc3ccccc3O2)c([N+](=O)[O-])c1 (stereo not given) | 0.57%
Cc1ccc(-c2nc(N)sc2CC(=O)OCC(=O)NCC2CCCO2)cc1 (stereo not given) | inactive
N#Cc1cc(NCC2CCCO2)c([N+](=O)[O-])cc1C#N (stereo not given) | 0.075%
COC(=O)N1[C@H](C)C=C[C@]1(Cc1ccccc1)C(=O)NCCCNc1ncc(C(F)(F)F)cc1Cl | 9.39% (active)
Cc1cc(C)cc(N(C(=O)Cn2nnc(-c3ccccc3)n2)C(C(=O)NC2CCCCC2)c2ccccn2)c1 (stereo not given) | 2.08%
CCOc1ccc(NC(=O)CNC(=O)COc2ccccc2)cc1 | 0.38%
CCOc1ccc(NCc2nnc(SCC(=O)Nc3nc(-c4ccccc4)cs3)n2-c2ccccc2)cc1 | 0.01%
CC1CCCN(S(=O)(=O)c2ccc(Br)s2)C1 (stereo not given) | 0.775%
CCOC(=O)c1ccc(-c2ccc(/C=N/NC(=O)CN(c3ccccc3Cl)S(C)(=O)=O)o2)cc1 | 12.9% (active)
CCN(Cc1ccccc1)c1ccc(/C=N/N=C(N)N)cc1 | inactive
COc1ccc(C(=O)N[C@H](C(=O)Nc2nc3c(s2)CCCC3)C(C)C)cc1 | 18.9% (active)
CC(=O)Nc1cccc(Oc2ncnc3scc(-c4ccc(C(C)C)cc4)c23)c1 | 15% (active)
COc1cc(/C=C/C(=O)Nc2nnc(CC(C)C)s2)cc(OC)c1OC | 1.95%
CC(C)Oc1cccc(C(=O)NC(=S)NCc2cccnc2)c1 | 2.73%
O=C(N/N=C/c1cccc(O)c1)c1ccc(COc2ccccc2Br)cc1 | 3.17%
CCCCNC(=O)c1onc(CSc2cccc(OC)c2)c1C(=O)O | inactive
S=C(Nc1ccccc1Cl)N1CCN(Cc2ccccc2)CC1 | 0.465%
Cc1ccc(C=Nc2ccccc2C(=O)Nc2ccccc2)cc1 | 0.36%
O=C(c1cc(-c2ccccc2)nn1CC1CC(c2cccnc2)=NO1)N1CCOCC1 (stereo not given) | 0.185%

SMILES | CPE inhibition
CCCCn1c(-c2ccco2)n[nH]c1=S | 1.02%
C=CCNC(=O)c1c(CSc2ccc(Cl)cc2)noc1C(=O)NCc1ccccc1 | 11.2% (active)
Cc1cc(C)nc(N/N=C/C2=C(N3CCOCC3)C(=C\c3ccc(Cl)cc3)/CC2)n1 | 15.6% (active)
Cc1ccc(CCc2nnc(SCC(=O)Nc3ccccc3Cl)n2-c2ccccc2)o1 | 0.905%
O=C(Nc1ccc(F)cc1)c1ccccc1Oc1ccc(C(F)(F)F)cc1[N+](=O)[O-] | 9.71%
CC(=O)NS(=O)(=O)c1cccnc1Nc1cccc(Cl)c1C | 1.49%
CC(=O)N1CCC2(CC1)CC(=O)c1cc(Cl)ccc1O2 | inactive
O=C(CNC1=NCCC1)c1ccc(Cl)cc1 | 0.59%
O=C(Nc1ccc(F)cc1)C(c1ccccc1)N1CCN(S(=O)(=O)c2ccc3ccccc3c2)CC1 (stereo not given) | 2%
O=C(NC(=S)Nc1cccc(NC(=O)c2ccccc2)c1)c1cccc([N+](=O)[O-])c1 | 0.91%
COc1ccc2[nH]c(O)c(N=NC(=N)N)c2c1 | 0.45%
C=CCn1c(SCC(=O)c2[nH]c(C)c(C(=O)OCC)c2C)nc2scc(-c3ccc(OC)cc3)c2c1=O | inactive
O=C(COC(=O)c1ccccc1C(=O)c1ccc(Cl)cc1)NCCc1ccccc1 | 5.59%
NNC(=O)CNC(c1ccccc1)c1cc(Br)ccc1NC(=O)c1cccc(Cl)c1 (stereo not given) | 0.305%
CCSc1nnc(CNC(=O)C23CC4CC(CC(C4)C2)C3)n1Cc1ccccc1 | 0.79%
COc1cccc(OCCOCCOc2ccc(C)cc2[N+](=O)[O-])c1 | inactive
CC(C)C(=O)NC(=S)Nc1sc2c(c1C(N)=O)CCCC2 | inactive
S=C(Nc1ccc(Oc2ccccc2)cc1)NC1CCCCCC1 | 0.02%
Cc1ccc(CN2C(=O)C(CC(C)C)Nc3ncnc(N4CCN(c5ccccc5)CC4)c32)cc1 (stereo not given) | 37.1% (active)
